Assay results as given in PubChem BioAssay (NCATS).
Inconclusive results are not listed. Unmarked numbers belong to inactive results. Calls come from the whole dose curve; as a rule, active = well fitted cell-killing curve with a large enough effect; inconclusive = small, poorly fitted or top-dose-only effect, or effect the other way; inactive = flat fitted curve, though single readings scatter.

The compounds below were run on Tov-21-G (assay: Primary qHTS to identify gynecologic anti-cancer compounds using libraries of approved drugs and bioactive compounds (AID 1345084; note: nearly all actives have a fitted effect of over 55% in size)). Conditions: Gynecologic cancer cell panel viability, ATPlite luminescence, 48 h; series mostly up to 57.5 µM; activity change, negative = cytotoxicity: at the top concentration.
Method in brief: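 48 h compound exposure at 37 C, 5% CO2; five-point qHTS. ATPlite luminescence readout of cell ATP.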
% is set by controls: 0 for no effect and ±100 for the full control effect.

SMILES | activity change, negative = cytotoxicity
CC(C)C[C@H](CO)Nc1nc(S[C@@H](C)c2ccccc2)nc2nc(N)sc12 | 3.99%
CCN(CC)C(=O)C(c1ccccc1)N1CCN(c2ccc(NC(=O)c3ccccc3-c3cccnc3)cc2F)CC1 (stereo not drawn) | 0.177%
Cc1cn2cc(C(=O)N(C)CCO)cc(NC3CCOc4cccc(C)c43)c2n1 (stereo not drawn) | -5.41%
O=C(NC[C@H]1CN(c2ccc(N3CCOCC3=O)cc2)C(=O)O1)c1ccc(Cl)s1 | -1.12%
Cc1cc2c(N3CCCC3)nc(N3CCCC3)nc2n1C | 1.48%
CC(=O)c1ccc2c(c1)[C@H](NC(=O)c1ccc(F)c(Cl)c1)[C@H](O)C(C)(C)O2 | 7.67%
COc1cc2ncnc(Nc3ccc(F)c(Cl)c3)c2cc1O | -26.9%
O=C(Nc1ccccc1)N1CCC(Cc2cnc3ccccc3c2)CC1 | 2.99%
CCC(C)C(=O)OC1C(C)C2(O)C(C=C(CO)CC3(O)C(=O)C(C)=CC32)C2C(C)(C)C12OC(=O)C(C)C (stereo not drawn) | 0.0169% [at 25.3 µM]
Cn1cc(C2=C(c3coc4ccccc34)C(=O)NC2=O)c2cc(Br)ccc21 | 0.623%
CC1=C(C(=O)Nc2cc(Cl)ccc2Cl)C(c2ccco2)C2=C(CCCC2=O)N1 (stereo not drawn) | -3.27%
CC(=O)OC1C(OC(=O)c2ccccc2)C2C(C)(C)CCC(OC(C)=O)C2(C)C23CCC(C)(C2)C(=O)CC13 (stereo not drawn) | -0.361% [at 25.3 µM]
CC(CCC1(O)OC2CC3C4CC=C5C[C@@H](O[C@@H]6O[C@H](CO)[C@@H](O[C@@H]7O[C@@H](C)[C@H](O)[C@@H](O)[C@H]7O)[C@H](O)[C@H]6O[C@@H]6O[C@@H](C)[C@H](O)[C@@H](O)[C@H]6O)CC[C@]5(C)C4CC[C@]3(C)[C@@]2(O)[C@@H]1C)CO[C@@H]1O[C@H](CO)[C@@H](O)[C@H](O)[C@H]1O (stereo partly drawn) | 0.779% [at 11.6 µM]
